# IDH1 R132H inh: blocks human mutant IDH1 R132H enzyme. O75874. IDH1-R132H enzyme, NADPH consumption, diaphorase/resazurin fluorescence. Potency, µM (doses to about 76.6 µM), for inactives: at the top dose activity change, negative = inhibition, most hits filed as inhibitors. hit rate 0.093% among 390,000. AID 602179; note: potency is the fitted concentration of half-maximal effect; % is set by controls: 0 for no effect and ±100 for the full control effect; nearly all actives have a fitted effect of over 65% in size
# Target sequence (O75874 whole entry R132H, stated change not applied): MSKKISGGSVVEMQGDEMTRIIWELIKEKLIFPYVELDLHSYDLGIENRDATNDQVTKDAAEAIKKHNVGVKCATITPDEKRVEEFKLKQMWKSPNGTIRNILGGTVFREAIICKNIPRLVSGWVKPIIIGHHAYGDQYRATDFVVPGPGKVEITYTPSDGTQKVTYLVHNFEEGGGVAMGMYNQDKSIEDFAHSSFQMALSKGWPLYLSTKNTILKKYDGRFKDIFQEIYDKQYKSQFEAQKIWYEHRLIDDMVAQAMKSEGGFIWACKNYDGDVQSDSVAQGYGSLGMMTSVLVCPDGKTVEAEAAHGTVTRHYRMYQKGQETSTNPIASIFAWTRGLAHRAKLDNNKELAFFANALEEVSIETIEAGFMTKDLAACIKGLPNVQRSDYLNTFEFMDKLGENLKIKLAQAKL
#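 IDH1-R132H (0.5 ug/mL dispensed) in pH 7.5 Tris buffer was preincubated 30 min with compound, then given a substrate mix of 0.016 mM NADPH and 2 mM alpha-KG for 80 min at room temperature; remaining NADPH was read by diaphorase/resazurin fluorescence.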
# LDHA block: blocks human lactate dehydrogenase A | activity change, % (values are at about 110 or 230 µM) | purified LDHA, NADH/diaphorase-resazurin fluorescence; hits give low values | AID 1347041 | hit rate 0.15% among 480,000 | P00338; in the data active = activity change below about -30%; inconclusive = mostly about -25% to -30%;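 note: plate controls were DMSO wells for no effect and wells without enzyme for full effect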
#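 Remaining NADH was detected by diaphorase (0.133 mg/mL) converting 37 µM resazurin to fluorescent resorufin, read at 0 and 20 minutes. The preceding 5-minute room-temperature reaction used 2 nM LDHA, 0.2 mM sodium pyruvate and 0.06 mM NADH at pH 7.4.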
# TDP43 rescue: rescues yeast growth from TDP-43 toxicity. TDP-43 expressing yeast growth rescue, BacTiter-Glo, 24 h. Potency, µM (series often up to 46.1 µM), for inactives: top-dose growth rescue (activation), hits mostly activators. hit rate 1.8% among 410,000. AID 652104; note: potency is the fitted concentration of half-maximal effect; % of control where 0% means no effect; nearly all actives have a fitted effect of over 50% in size
#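 Cell-based yeast growth screen: TDP-43 expression induced in galactose, inoculum OD600=0.02 after raffinose pregrowth to mid-log. Read-out BacTiter-Glo luminescence at 24 hr, 30 deg C; inhibition of toxicity seen as signal increase.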
# Abeta yeast res: restores growth of yeast expressing A-beta42 peptide | yeast expressing A-beta42, growth rescue, OD600, 48 h; response scale: 0% DMSO, 100% iron-clioquinol control | Potency, µM (top dose mostly 46.1 µM), most hits filed as activators | hit rate 0.063% among 410,000 | AID 1347071; note: potency is the fitted concentration of half-maximal effect; nearly all actives have a fitted effect of over 55% in size
#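 Growth rescue measured by 600 nm absorbance after 48 h yeast culture at 30 C with compound. Values normalized between DMSO and an equimolar ferric chloride plus clioquinol control.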
# aSyn yeast inh: alpha-synuclein toxicity inhibition in yeast; Yeast expressing alpha-synuclein, growth rescue, BacTiter-Glo, 24 h; Potency, µM (top dose mostly 46.1 µM), for the others: at the highest dose growth rescue (activation), most hits filed as activators; hit rate 0.14% among 370,000; AID 652106; note: potency is the fitted concentration of half-maximal effect; % of control where 0% means no effect; nearly all actives have a fitted effect of over 65% in size
#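 Screening used galactose-induced yeast with toxic alpha-synuclein levels, exposed to compound for 24 hr at 30 deg C. Cell growth, read with BacTiter-Glo luminescence, gave the measured signal.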
# FUS suppressor: rescues growth of FUS-expressing yeast | S. cerevisiae FUS-expressing, growth rescue, OD600, 24 h | AID 1347120 | hit rate 0.24% among 390,000 | Potency, µM (doses to about 76.6 µM), hits mostly activators;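 note: potency is the fitted concentration of half-maximal effect; plate controls were DMSO vehicle for no effect and reference control for full effect; nearly all actives have a fitted effect of over 55% in size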
#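 S. cerevisiae expressing FUS from galactose induction served as the toxicity model. Growth after 24hr at 30C, read as absorbance at 600 nm, indicates suppression of toxicity; compounds dosed at several concentrations.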
# * hit, by the source's call; i = inactive; ? = inconclusive; . = not tested or not shown; ! = repeats disagree; [ ] = another dose, or the depositor's remark. This is a sample that favours compounds with a hit; in the whole collection about 2% have one here. Unless noted, calls come from the whole dose curve; as a rule, active = well fitted curve in the direction sought with a large enough effect; inconclusive = small, poorly fitted or top-dose-only effect, or another doubt; inactive = no such curve, though single readings can be large; an effect the other way counts as inactive or inconclusive.
SMILES,IDH1 R132H inh,LDHA block,TDP43 rescue,Abeta yeast res,aSyn yeast inh,FUS suppressor
N#C/C(=C\c1ccc(O)c(O)c1)C(=O)N1CCCC1,-2%,4,9%,i,3%,i
Cn1c(=O)[nH]c(=O)c2c1nc(SCC(=O)OCc1ccccc1)n2Cc1ccccc1,.,9,.,.,.,.
CCOc1ccc(NC(=O)c2cnn(-c3ccc(C)cc3)c2-n2cccc2)cc1,.,0,.,.,.,.
O=C1c2ccccc2S(=O)(=O)N1Cc1nc(-c2ccc(F)cc2)cs1,.,5,.,.,.,.
COc1ccc(Cl)cc1NC(=S)NCCc1ccc(S(N)(=O)=O)cc1,3%,-2,-5%[9.22 µM],i,-5%,i
CCCCC(=O)NNC(=S)NC(=O)CCC,0%,0,-4%,?,25µM*,i
O=C(c1ccc2c(c1)OCCO2)N(Cc1cccnc1)c1nc2c(Cl)cccc2s1,-24%,4,22µM*,i,.,i
C[C@H](CO)N1C[C@H](C)[C@@H](CN(C)C(=O)Nc2ccc(C(F)(F)F)cc2)Oc2c(NC(=O)NC3CCCCC3)cccc2C1=O,?,4,-2%,i,7%,28µM*
COc1ccc(NC(=O)c2ccc3ncsc3c2)cc1,-2%,-4,7.1µM*,?,-27%,i
COc1ccc(Nc2ccccc2NC(=O)c2ccccc2Br)cc1,-1%,-1,16µM*,i,8%,i
Fc1ccc(CNC(=S)NCc2cccc(Cl)c2)cc1,-8%,-8,?,?,-7%,i
Cc1ccc(C)c(NC(=O)c2csc3c2CCCC3)c1,.,0,.,.,.,.
CC(C)Cn1c(SCC(=O)c2ccc(C#N)cc2)nnc1-c1ccccc1,.,-20,.,.,.,.
CCc1ccc(-c2cc(C(=O)NCc3cccnc3)c3ccccc3n2)cc1,.,-2,.,.,.,.
Cc1ccc2nc(/C(C#N)=C\C3CC4C=CC3C4)[nH]c2c1 (configuration not stated),.,16,.,.,.,.
Cc1cc(S(=O)(=O)Nc2cccnc2)c(C)s1,19%,-5,-6%,i,-4%,i
CC(=O)Nc1cc(C(=O)NCc2ccco2)ccc1Sc1ccc(Cl)cc1,-1%,2,0%,i,-2%,i
Cc1ccc(Nc2ncccc2C(=O)NCc2cccs2)c(C)c1,2%,0,11µM*,i,.,i
Cc1ccc(C2CCN(C(=S)Nc3cccc(C)c3)C2)cc1 (configuration not stated),0%,-5,22µM*,13µM*,1%,?
COc1cc(-c2ccccc2)sc1C(=O)N1CCS(=O)CC1,.,10,.,.,.,.
O=C(NCc1nc(-c2ccccc2)no1)c1cc2cc(Br)ccc2o1,.,3,.,.,.,.
COC(=O)[C@]12CCCCC=C1N(CCC1=CCCCC1)C(=O)[C@H](CC(=O)NCc1ccccc1)C2,.,2,35µM*,i,22%,i
COc1ccc(-n2nnnc2C(C)(C)Nc2ccc(C)cc2)cc1,.,10,.,.,.,.
CCC1CCc2sc(C(=O)N(C)CC(=O)Nc3ccc(N4CCOCC4)cc3)cc2C1 (configuration not stated),0%,4,8.9µM*,i,6%,i
O=C(CC1CC2CCC1C2)N1CCN(S(=O)(=O)c2ccccc2C(F)(F)F)CC1 (configuration not stated),-8%,-1,22µM*,i,4%[1.84 µM],?
SMILES,IDH1 R132H inh,LDHA block,TDP43 rescue,Abeta yeast res,aSyn yeast inh,FUS suppressor
Cc1ccc(Sc2ccc(N)cc2C#N)cc1,6%,4,22µM*,i,13%,.
N#Cc1c(SCCN2CCOCC2)nc(N2CCCCC2)c2c1CCCC2,.,-9,.,.,.,.
Cc1ccc(NC(=O)Cn2nc(-c3ccco3)ccc2=O)cc1C,.,0,.,.,.,.
O=C(c1ccc(N2C(=O)c3ccccc3C2=O)cc1)N1CCCCC1,-3%,-2,10%,i,1%,i
O=S1(=O)CCN2C(c3cccc(Br)c3)=CSC2=N1,.,-5,.,.,.,.
COCCN1CCC(CNC(C)=O)CC1,.,-2,.,.,.,.
O=C(C[C@H]1C/C=C\C[C@H](Cc2ccc(F)cc2)C(=O)O[C@@H](c2ccccc2)CNC1=O)N[C@H](CO)Cc1ccccc1,-11%,-16,10%,i,1%,28µM*
CCOC(=O)c1ccc(N2C(=O)C3CC=CCC3C2=O)cc1 (configuration not stated),1%,-4,-7%,i,4%,i
COc1ccc([C@H]2CC(=O)C=C(c3ccc4cc[nH]c4c3)C2)cc1,11%,6,25µM*,i,0%,i
Cc1cccc(NC(=O)CC2C(=O)OCCN2Cc2ccccc2)c1 (configuration not stated),5%,-2,14µM*,i,.,i
O=C(CN1CCC(C(=O)c2ccccc2)CC1)NC1CCC(C(F)(F)F)CC1 (configuration not stated),.,10,.,.,.,.
CCC(CC)C(=O)Nc1cc([N+](=O)[O-])ccc1Cl,3%,5,?,i,3%,.
O=C(O)CCc1ccc(-c2cccs2)o1,1%,4,?,i,14µM*,i
O=C(CSc1nnc2ccc3ccccc3n12)Nc1ccccc1Cl,14%,-3,18µM*,i,.,i
CCC(=C(c1ccc(OC)cc1)c1ccc(OC)cc1)c1cn(CC(O)CN(CCO)CCO)c2ccccc12 (configuration not stated),-1%,0,5%,i,-14%,28µM*
COc1ccc(NC(=O)c2cc(-c3cc(F)ccc3OC(C)C)n[nH]2)c(OC)c1,.,0,20µM*,i,1%,i
C#CCOCCOCCOCCNc1nc(N2CCN(C(=O)CCCCCCCCCCNC(=O)Cn3cc(C[C@@H](C)O)nn3)CC2)nc(N2CCN(C(=O)CCCCCCCCCCNC(=O)[C@H](CO)n3cc(CCCSC)nn3)CC2)n1,4%,-3,25%,i,-2%,?
O=C(O)c1ccc(NCc2ccc(Br)cc2)cc1,4%,-9,3.5µM*,i,3%,i
COC(=O)[C@]12C[C@H](CC(=O)NCc3ccc(OC)c(OC)c3)C(=O)N(Cc3ccc(Cl)cc3Cl)C1=C[C@H](C(C)C)O[C@@H]2C1CC1,.,.,.,.,.,28µM*
Cc1cc(=O)oc2cc(OCCC(C)C)ccc12,.,-11,.,.,.,.
Nc1nccnc1C(=O)NCC(O)c1ccc(F)cc1F (configuration not stated),.,11,.,.,.,.
Cc1ccc(C(C)NC(=S)NC2CCCCC2)c(C)c1 (configuration not stated),10%,0,20%,11µM*,-25%,i
Cc1ccc(N/C=C/C(=O)c2cccc(Cl)c2)cc1,.,6,.,.,.,.
